Test results: PubChem BioAssay (Tox21)
Several values for one entry are separate records, joined by “and”; a condition that tells them apart may be missing. Equal values may be shown once. Inconclusive results are not listed. Activity calls are given as the source filed them. Unless noted, calls follow the shape of the full dose curve.

Columns and labels:
[1] = biological target: Acetylcholinesterase (Homo sapiens) (UniProt P22303); test: Acetylcholinesterase (AChE) small molecule antagonists: colormetric cell-based qHTS assay (AID 1347395); also: nearly all actives have a fitted effect of over 30% in size; also: potency is read from the fitted curve at half-maximal effect
Chain of Acetylcholinesterase (Homo sapiens) (P22303 whole entry, looked up): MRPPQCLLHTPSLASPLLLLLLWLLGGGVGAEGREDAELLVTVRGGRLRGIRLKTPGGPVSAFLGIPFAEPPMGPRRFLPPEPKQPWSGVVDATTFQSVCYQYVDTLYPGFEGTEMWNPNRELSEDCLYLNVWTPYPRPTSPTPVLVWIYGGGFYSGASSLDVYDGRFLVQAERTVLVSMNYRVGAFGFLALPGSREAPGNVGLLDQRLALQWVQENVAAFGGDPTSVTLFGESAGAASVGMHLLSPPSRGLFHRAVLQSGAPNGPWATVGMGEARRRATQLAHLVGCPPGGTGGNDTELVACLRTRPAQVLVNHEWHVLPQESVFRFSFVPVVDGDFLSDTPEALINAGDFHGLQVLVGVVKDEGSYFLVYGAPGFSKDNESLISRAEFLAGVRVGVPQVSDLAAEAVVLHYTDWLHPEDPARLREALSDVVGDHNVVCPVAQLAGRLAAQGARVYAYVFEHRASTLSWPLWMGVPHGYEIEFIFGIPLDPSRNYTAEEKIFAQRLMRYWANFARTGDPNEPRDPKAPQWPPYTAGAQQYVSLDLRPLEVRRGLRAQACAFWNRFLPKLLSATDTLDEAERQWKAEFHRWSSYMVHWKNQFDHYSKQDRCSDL
Outline: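 SH-SY5Y cells; cpd 30 min 37 C; + DTNB/acetylthiocholine, 90 min 37 C; colorimetric thiocholine read; qHTS.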

[2] = biological target: Acetylcholinesterase (Homo sapiens) (UniProt P22303); test: Acetylcholinesterase (AChE) small molecule antagonists: fluorescence cell-based qHTS assay (AID 1347398); conditions: Potency: AChE activity; outcome: AChE activity; also: nearly all actives have a fitted effect of over 50% in size; also: potency is read from the fitted curve at half-maximal effect
Outline: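 Using neuroblastoma SH-SY5Y cells as the enzyme source, test chemicals are preincubated 30 min at 37 C; AChE-driven acetylthiocholine cleavage is then quantified by thiocholine-dependent Thiolite Green fluorescence after 40 min at room temperature.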

[3] = biological target: Acetylcholinesterase (Homo sapiens) (UniProt P22303); test: Acetylcholinesterase (AChE) small molecule antagonists: enzyme-based qHTS assay with human liver microsomes (AID 1347399); conditions: Potency: qHTS inhibition; outcome: qHTS inhibition; also: nearly all actives have a fitted effect of over 60% in size
Outline: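 Recombinant human AChE (50 mU/mL in the enzyme mix) and human liver microsomes (0.25 mg/mL final) were preincubated with compound and NADPH (0.25 mg/mL final) for 30 min at 37 C. Acetylthiocholine/DTNB was then added; thiocholine was read colorimetrically after 10 min at room temperature.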

[4] = biological target: Acetylcholinesterase (Homo sapiens) (UniProt P22303); test: Acetylcholinesterase (AChE) small molecule antagonists: enzyme-based qHTS assay (AID 1347397); conditions: Potency: AChE enzyme activity inhibition; outcome: AChE enzyme activity inhibition; also: nearly all actives have a fitted effect of over 55% in size
Outline: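 Compound or DMSO vehicle was pin-transferred onto recombinant human AChE (50 mU/mL as dispensed) and left 30 min at room temperature. Acetylthiocholine with DTNB then started the reaction, read colorimetrically 10 min later.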

[5] = qHTS assay for small molecules that induce genotoxicity in human embryonic kidney cells expressing luciferase-tagged ATAD5 (AID 651632; active = well fitted curve in the direction sought with a large enough effect in the repeat runs; an effect the other way counts as inactive or inconclusive; also: nearly all actives have a fitted effect of over 15% in size)
Outline: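 Test compounds were delivered by pin tool onto HEK293T reporter cells (2,000/well) expressing ATAD5 fused to luciferase. After 16 hr at 37C, 5% CO2, Amplite was added for 30 min at room temperature and luminescence was measured.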

[6] = qHTS assay for small molecules that induce genotoxicity in human embryonic kidney cells expressing luciferase-tagged ATAD5 - cell viability (AID 651634); also: nearly all actives have a fitted effect of over 25% in size
Outline: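 Quantitative high-throughput format. HEK293T cells expressing ATAD5 fused to luciferase were plated at 2,000 cells/well and treated 15.5 hr with compound versus DMSO. Viability was determined by fluorescent live-cell protease substrate, 30 min at 37C.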

[7] = qHTS assay for small molecule disruptors of the mitochondrial membrane potential - cell viability (AID 720634);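 also: human HepG2 liver cancer cells; series mostly up to about 83 µM; nearly all actives have a fitted effect of over 20% in size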
Outline: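 Same-well counter-screen: following the MMP dye addition, CellTiter-Glo was added to 1 hr compound-treated HepG2 cells and luminescence read after 30 min at room temperature.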

[8] = qHTS assay for small molecule disruptors of the mitochondrial membrane potential (AID 720635; active = well fitted curve in the direction sought with a large enough effect in the repeat runs; an effect the other way counts as inactive or inconclusive)
Outline: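 HepG2 cells (2,000/well) attached overnight at 37C, then took compound for 1 hr at 37C, 5% CO2. Mito-MPS dye was added for 30 min; fluorescence was read at 490/535 nm (monomers) and 540/590 nm (aggregates).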

[9] = qHTS assay to test for compound auto fluorescence at 535 nm (green) in HepG2 cells (AID 720675; active = well fitted curve in the direction sought with a large enough effect in the repeat runs; an effect the other way counts as inactive or inconclusive)
[10] = qHTS assay to test for compound auto fluorescence at 460 nm (blue) in HEK293 cells (AID 720678; active = well fitted curve in the direction sought with a large enough effect in the repeat runs; an effect the other way counts as inactive or inconclusive)
Outline: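 HEK293, 2,000 cells/well, 10% dialyzed FBS; attach 4-5 hr 37C; pin compound or DMSO; o/n 37C/5% CO2; fluorescence 405/460 nm; triamterene-equivalent units.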

[11] = qHTS assay to test for compound auto fluorescence at 590 nm (red) in HEK293 cells (AID 720679; active = well fitted curve in the direction sought with a large enough effect in the repeat runs; an effect the other way counts as inactive or inconclusive)
Outline: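 Intensity at 540nm excitation and 590nm emission is reported as Rose Bengal sodium-equivalent autofluorescence. Measurements followed overnight exposure (37C, 5% CO2) of HEK293 cells, 2,000 per well, to 23 nL compound.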

[12] = qHTS assay to test for compound auto fluorescence at 460 nm (blue) in HEK293 cell free culture (AID 720681; active = well fitted curve in the direction sought with a large enough effect in the repeat runs; an effect the other way counts as inactive or inconclusive)
Outline: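 Test compounds were pinned into cell-free culture medium (DMEM with 10% FBS) and fluorescence was read directly at Ex/Em 405/460 nm. Signals were expressed as fluorescence equivalents of triamterene, with DMSO vehicle as control.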

[13] = qHTS assay to test for compound auto fluorescence at 535 nm (green) in HEK293 cell free culture (AID 720682; active = well fitted curve in the direction sought with a large enough effect in the repeat runs; an effect the other way counts as inactive or inconclusive)
Outline: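 Cell-free medium (DMEM, 10% FBS) receives compound or DMSO by pintool. Plate read directly at Ex 485/Em 535 nm. Signal converted to fluorescein equivalency.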

[14] = qHTS assay to test for compound auto fluorescence at 590 nm (red) in HEK293 cell free culture (AID 720683; active = well fitted curve in the direction sought with a large enough effect in the repeat runs; an effect the other way counts as inactive or inconclusive)
Outline: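 Tox21 10K library compounds were pinned into cell-free DMEM with 10% FBS and fluorescence was read at excitation 540 nm. Activity is expressed as Rose Bengal sodium equivalency.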

[15] = qHTS assay to test for compound auto fluorescence at 590 nm (red) in HepG2 cell free culture (AID 720684; active = well fitted curve in the direction sought with a large enough effect in the repeat runs; an effect the other way counts as inactive or inconclusive)
Outline: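 Ex 540 / Em 590 nm read of compound in cell-free MEM (10% FBS). Rose Bengal sodium reference.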

[16] = qHTS assay to test for compound auto fluorescence at 460 nm (blue) in HepG2 cell free culture (AID 720685; active = well fitted curve in the direction sought with a large enough effect in the repeat runs; an effect the other way counts as inactive or inconclusive)
Outline: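 Cell-free plates of MEM plus 10% FBS received 23 nL compound or DMSO vehicle; blue-channel (405/460 nm) intensity scored against triamterene as reference fluorophore.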

[17] = qHTS assay to test for compound auto fluorescence at 535 nm (green) in HepG2 cell free culture (AID 720686; active = well fitted curve in the direction sought with a large enough effect in the repeat runs; an effect the other way counts as inactive or inconclusive)
[18] = qHTS assay to identify small molecule antagonists of the glucocorticoid receptor (GR) signaling pathway - cell viability counter screen (AID 720693; active = well fitted curve in the direction sought with a large enough effect in the repeat runs; an effect the other way counts as inactive or inconclusive; also: nearly all actives have a fitted effect of over 55% in size)
[19] = qHTS assay for identifying genotoxic compounds that show differential cytotoxicity against isogenic chicken DT40 cell lines with known DNA damage response pathways - wild type cell line (AID 743012; active = well fitted curve in the direction sought with a large enough effect in the repeat runs; an effect the other way counts as inactive or inconclusive; also: nearly all actives have a fitted effect of over 60% in size)
Outline: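 300 wt DT40 cells/well; cpd (DMSO) pintool-transferred after ~0.5 h at 37 C/5% CO2; 40 h incubation; CellTiter-Glo added, 30 min RT; luminescence read.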

[20] = qHTS assay for identifying genotoxic compounds that show differential cytotoxicity against isogenic chicken DT40 cell lines with known DNA damage response pathways - Rev3 mutant cell line (AID 743014; active = well fitted curve in the direction sought with a large enough effect in the repeat runs; an effect the other way counts as inactive or inconclusive; also: nearly all actives have a fitted effect of over 55% in size)
[21] = qHTS assay for identifying genotoxic compounds that show differential cytotoxicity against isogenic chicken DT40 cell lines with known DNA damage response pathways - Rad54/Ku70 mutant cell line (AID 743015; active = well fitted curve in the direction sought with a large enough effect in the repeat runs; an effect the other way counts as inactive or inconclusive; also: nearly all actives have a fitted effect of over 60% in size)
[22] = qHTS assay to identify small molecule antagonists of the androgen receptor (AR) signaling pathway - cell viability counter screen (AID 743033; active = well fitted curve in the direction sought with a large enough effect in the repeat runs; an effect the other way counts as inactive or inconclusive; also: nearly all actives have a fitted effect of over 45% in size)
[23] = qHTS assay to identify small molecule antagonists of the thyroid receptor (TR) signaling pathway - cell viability counter screen (AID 743064; active = well fitted curve in the direction sought with a large enough effect in the repeat runs; an effect the other way counts as inactive or inconclusive; also: nearly all actives have a fitted effect of over 50% in size)
Outline: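 GH3.TRE-Luc cells, 4 h pre-plating; cpd + T3 1 nM final; 37 °C 23.5 h; CellTiter-Fluor 30 min; fluorescence read.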

[24] = biological target: Estrogen receptor (Homo sapiens) (UniProt P03372); test: qHTS assay to identify small molecule agonists of the estrogen receptor alpha (ER-alpha) signaling pathway (AID 743075);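 also: HEK293 GripTite cells with ER-alpha and UAS-driven beta-lactamase reporter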
Chain of Estrogen receptor (Homo sapiens) (P03372 whole entry, looked up): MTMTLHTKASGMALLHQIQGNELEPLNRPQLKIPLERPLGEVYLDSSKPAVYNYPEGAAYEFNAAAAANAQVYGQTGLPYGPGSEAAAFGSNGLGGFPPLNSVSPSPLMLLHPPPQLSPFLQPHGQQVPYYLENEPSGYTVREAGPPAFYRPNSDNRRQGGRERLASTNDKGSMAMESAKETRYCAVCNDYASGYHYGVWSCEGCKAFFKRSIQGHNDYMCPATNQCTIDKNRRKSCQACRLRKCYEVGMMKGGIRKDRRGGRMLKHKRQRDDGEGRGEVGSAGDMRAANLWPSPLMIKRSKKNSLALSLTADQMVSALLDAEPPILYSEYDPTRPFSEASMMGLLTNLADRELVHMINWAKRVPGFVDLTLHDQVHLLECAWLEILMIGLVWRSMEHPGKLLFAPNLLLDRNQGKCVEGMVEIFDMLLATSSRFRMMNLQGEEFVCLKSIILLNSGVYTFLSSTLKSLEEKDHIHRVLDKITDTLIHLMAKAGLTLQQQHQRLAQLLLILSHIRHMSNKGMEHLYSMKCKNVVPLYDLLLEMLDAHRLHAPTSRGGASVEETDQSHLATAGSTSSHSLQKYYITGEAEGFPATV

[25] = biological target: Estrogen receptor (Homo sapiens) (UniProt P03372); test: qHTS assay to identify small molecule agonists of the estrogen receptor alpha (ER-alpha) signaling pathway using the BG1 cell line (AID 743079; active = well fitted curve in the direction sought with a large enough effect in the repeat runs; an effect the other way counts as inactive or inconclusive; also: nearly all actives have a fitted effect of over 20% in size)
[26] = qHTS assay to identify small molecule antagonists of the estrogen receptor alpha (ER-alpha) signaling pathway using the BG1 cell line (AID 743080);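 also: BG1 cells stimulated with 17beta-estradiol alongside compound; series mostly up to about 70 µM; nearly all actives have a fitted effect of over 25% in size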
Outline: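 BG1Luc4E2, endogenous ER-alpha, 4xERE-luc; 5 d charcoal-stripped FBS, phenol red free; 24 h plating; cpd + 17beta-estradiol 21.5 h, 37 C/5% CO2; CellTiter-Fluor viability 30 min, then ONE-Glo luciferase 30 min RT.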

[27] = qHTS assay to identify small molecule antagonists of the estrogen receptor alpha (ER-alpha) signaling pathway using the BG1 cell line - cell viability counter screen (AID 743081; active = well fitted curve in the direction sought with a large enough effect in the repeat runs; an effect the other way counts as inactive or inconclusive;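 also: compound given together with 17beta-estradiol as the ER stimulus; series mostly up to about 70 µM; nearly all actives have a fitted effect of over 45% in size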)
Aromatase (Homo sapiens) = Aromatase (Homo sapiens) (UniProt P11511); test: qHTS assay to identify aromatase inhibitors (AID 743083; active = well fitted curve in the direction sought with a large enough effect in the repeat runs; an effect the other way counts as inactive or inconclusive; also: series mostly up to about 70 µM; nearly all actives have a fitted effect of over 55% in size)
Chain of Aromatase (Homo sapiens) (P11511 whole entry, looked up): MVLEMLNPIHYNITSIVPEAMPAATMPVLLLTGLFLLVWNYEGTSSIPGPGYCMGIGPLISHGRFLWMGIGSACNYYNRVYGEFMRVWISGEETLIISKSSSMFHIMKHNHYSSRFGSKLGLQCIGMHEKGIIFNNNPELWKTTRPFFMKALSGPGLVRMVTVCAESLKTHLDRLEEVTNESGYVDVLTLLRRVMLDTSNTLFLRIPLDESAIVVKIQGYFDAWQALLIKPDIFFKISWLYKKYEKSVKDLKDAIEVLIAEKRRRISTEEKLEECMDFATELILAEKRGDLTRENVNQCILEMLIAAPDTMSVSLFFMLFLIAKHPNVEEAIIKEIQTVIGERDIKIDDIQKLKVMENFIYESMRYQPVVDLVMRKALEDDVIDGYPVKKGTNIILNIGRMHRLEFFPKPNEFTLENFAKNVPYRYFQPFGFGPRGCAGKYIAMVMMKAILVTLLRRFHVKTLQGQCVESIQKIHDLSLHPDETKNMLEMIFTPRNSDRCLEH

[28] = qHTS assay to identify aromatase inhibitors - cell viability counter screen (AID 743084; active = well fitted curve in the direction sought with a large enough effect in the repeat runs; an effect the other way counts as inactive or inconclusive)
[29] = biological target: Aryl hydrocarbon receptor (Homo sapiens) (UniProt P35869); test: qHTS assay to identify small molecule that activate the aryl hydrocarbon receptor (AhR) signaling pathway (AID 743085; active = well fitted curve in the direction sought with a large enough effect in the repeat runs; an effect the other way counts as inactive or inconclusive;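 also: HG2L7.5c1 human HepG2 liver cells with stably integrated DRE-driven firefly reporter; series mostly up to about 70 µM; nearly all actives have a fitted effect of over 15% in size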)
Chain of Aryl hydrocarbon receptor (Homo sapiens) (P35869 whole entry, looked up): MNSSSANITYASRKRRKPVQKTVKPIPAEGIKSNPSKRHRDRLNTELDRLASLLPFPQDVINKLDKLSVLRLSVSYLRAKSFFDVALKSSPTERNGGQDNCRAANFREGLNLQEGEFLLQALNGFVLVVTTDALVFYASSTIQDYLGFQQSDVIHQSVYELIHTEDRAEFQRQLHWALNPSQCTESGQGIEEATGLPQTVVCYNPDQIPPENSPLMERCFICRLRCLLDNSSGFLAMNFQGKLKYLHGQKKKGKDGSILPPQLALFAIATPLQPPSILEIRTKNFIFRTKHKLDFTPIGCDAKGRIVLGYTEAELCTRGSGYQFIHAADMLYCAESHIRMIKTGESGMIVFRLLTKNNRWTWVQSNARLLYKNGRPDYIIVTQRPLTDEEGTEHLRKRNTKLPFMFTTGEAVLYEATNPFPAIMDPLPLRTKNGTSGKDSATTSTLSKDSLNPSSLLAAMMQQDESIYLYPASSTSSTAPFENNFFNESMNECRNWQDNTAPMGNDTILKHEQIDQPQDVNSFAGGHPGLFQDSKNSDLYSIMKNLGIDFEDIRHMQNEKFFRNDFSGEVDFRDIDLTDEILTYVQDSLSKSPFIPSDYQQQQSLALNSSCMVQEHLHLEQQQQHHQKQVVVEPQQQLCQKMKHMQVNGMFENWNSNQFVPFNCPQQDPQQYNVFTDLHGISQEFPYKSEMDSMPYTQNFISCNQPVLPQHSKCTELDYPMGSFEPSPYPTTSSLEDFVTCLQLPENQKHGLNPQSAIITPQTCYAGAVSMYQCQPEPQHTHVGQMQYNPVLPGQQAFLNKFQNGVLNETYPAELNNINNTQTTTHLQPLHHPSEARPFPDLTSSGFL
Outline: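 Luminescence read-out: ONE-Glo reagent, 30 min at room temperature, in HG2L7.5c1 HepG2 reporter cells treated 24 h at 37C. Viability was measured beforehand by CellTiter-Fluor fluorescence after 30 min at 37C.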

[30] = qHTS assay to identify small molecule that activate the aryl hydrocarbon receptor (AhR) signaling pathway - cell viability counter screen (AID 743086; active = well fitted curve in the direction sought with a large enough effect in the repeat runs; an effect the other way counts as inactive or inconclusive;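 also: HepG2 liver cells carrying the AhR DRE luciferase reporter; series mostly up to about 70 µM; nearly all actives have a fitted effect of over 45% in size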)
Outline: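 HepG2-AhR-luc (HG2L7.5c1) cells, 4000/well, were preincubated 5 h at 37C, exposed to compound in qHTS format for 24 hr at 37C, then given CellTiter-Fluor for 30 min; viability was read as fluorescence in the reporter wells.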

[31] = biological target: Peroxisome proliferator-activated receptor gamma (Homo sapiens) (UniProt P37231); test: qHTS assay to identify small molecule agonists of the peroxisome proliferator-activated receptor gamma (PPARg) signaling pathway (AID 743094; active = well fitted activation curve with a large enough effect in the signal ratio in the repeat runs, not every such curve was filed as active; the % refers to the signal ratio)
Chain of Peroxisome proliferator-activated receptor gamma (Homo sapiens) (P37231 whole entry, looked up): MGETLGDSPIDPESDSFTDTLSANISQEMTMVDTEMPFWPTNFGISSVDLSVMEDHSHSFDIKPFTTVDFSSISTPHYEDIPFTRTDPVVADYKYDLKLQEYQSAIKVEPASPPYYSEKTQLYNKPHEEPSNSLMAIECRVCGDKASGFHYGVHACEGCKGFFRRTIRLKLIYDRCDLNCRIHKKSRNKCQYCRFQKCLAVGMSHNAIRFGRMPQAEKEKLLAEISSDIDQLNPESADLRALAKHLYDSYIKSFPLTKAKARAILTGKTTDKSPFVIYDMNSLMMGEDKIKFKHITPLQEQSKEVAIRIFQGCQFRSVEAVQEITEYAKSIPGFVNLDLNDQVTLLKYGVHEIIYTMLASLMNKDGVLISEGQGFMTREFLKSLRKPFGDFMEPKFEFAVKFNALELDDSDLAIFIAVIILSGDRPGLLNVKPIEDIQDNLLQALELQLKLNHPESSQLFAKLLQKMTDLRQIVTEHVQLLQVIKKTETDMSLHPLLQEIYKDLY
Outline: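 Cell-based bla reporter, HEK293H background, PPARg-driven UAS. Pre-incubation 5 h, 37C, 5% CO2. Compound 17 h, 37C. Substrate 1 h RT; fluorescence.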

Measured: Potency

c1ccc2n[nH]nc2c1
inactive: [1] | [2] | [3]

Nc1cc(S(=O)(=O)O)cc2cc(S(=O)(=O)O)cc(O)c12
inactive: [1] | [2] | [3]

CC(C)CC(C)(C)C
inactive: [1] | [2] | [3]

O=C1NCC2(CCN(CCc3ccccc3)CC2)O1
inactive: [1] | [2] | [3]

CC(C)(C#N)c1cc(Cn2cncn2)cc(C(C)(C)C#N)c1
inactive: [1] | [2] | [3]

C=CCOCC(CO)(COCC=C)COCC=C
inactive: [1] | [2] | [3]

Cc1ccc(N(C)C)cc1
inactive: [1] | [2] | [3]

COc1cc(C(=S)N2CCOCC2)cc(OC)c1OC
inactive: [1] | [2] | [3]

CC(=O)[C@H]1CC[C@H]2[C@@H]3CCC4=CC(=O)CC[C@]4(C)[C@H]3CC[C@]12C
inactive: [3]
active: [1] 39.7 µM and 35.6 µM | [2] 28.1 µM and 31.7 µM

Nc1ccc(O)c(N)c1
inactive: [1] | [2] | [3]

Nc1cc(S(=O)(=O)O)ccc1S(=O)(=O)O
inactive: [1] | [2] | [3]

CC(C)(C#N)Nc1nc(Cl)nc(NC2CC2)n1
inactive: [1] | [2] | [3]

Nc1cc(Cl)c(-c2cc(Cl)c(N)cc2Cl)cc1Cl
inactive: [1] | [2] | [3]

Cc1ccc(C(=O)c2ccccc2)cc1
inactive: [1] | [2] | [3]

CCOc1ccc(NC(C)=O)cc1N
inactive: [1] | [2] | [3]

CC(C)(C)c1ccc(S)cc1
inactive: [1] | [2] | [3]

O=[N+]([O-])c1cc(N(CCO)CCO)ccc1NCCO
inactive: [1] | [2] | [3]

c1cc(C(c2ccc(OCC3CO3)cc2)c2ccc(OCC3CO3)cc2)ccc1OCC1CO1 (stereo not given)
inactive: [1] | [2] | [3]

c1cc(-c2ccncc2)ccn1
inactive: [4] | [2] | [3]

COc1ccc(OC)c(C[C@H](C)N)c1
not listed: [1] | [2] | [3] | [4]
inactive: all other assays above
